Screening results (PubChem BioAssay)
In the library only some 17% were active in any assay of this set; here they are far more common.
TGFb inhibitor = blocks TGF-b signaling | AID 588855 | HepG2 CAGA-GFP TGF-b/SMAD3 reporter, GFP fluorescence, 18 h; TGF-beta stimulated, 500 pg/mL final | Potency, µM (doses to about 46.1 µM), without a hit: at the top dose activity, negative = inhibition, actives largely listed as inhibitors | actives 1.2% (n = 410,000); further: on the % scale 0 is the no-effect control and ±100 the full control effect; nearly all actives have a fitted effect of over 65% in size
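First, reporter cells (HEPG2 CAGA-GFP) rested 2 h at 37 degrees C. Next, compounds were pinned in and TGF-beta added to 500 pg/mL final. After 18 h, GFP was imaged per cell and summed per well.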
DT40 TDP1 no CPT = qHTS for Inhibitors of human tyrosyl-DNA phosphodiesterase 1 (TDP1): qHTS in cells in absence of CPT | AID 686978, 2013 | actives 15% (n = 420,000) | DT40 Tdp1-/- hTDP1 cells, no CPT, ATP luminescence, 48 h | Potency, µM (series often up to 46.2 µM), for the others: at the top dose activity change, negative = growth inhibition, most hits filed as inhibitors; further: on the % scale 0 is the no-effect control and ±100 the full control effect; nearly all actives have a fitted effect of over 55% in size
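Camptothecin absent (DMSO only). Human TDP1-complemented DT40 knockout cells, 400 cells/well, 37 °C for minimum 48 hr; ATP measured via CellTiter-Glo, 30 min dark incubation, luminescence.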
S2 tox = reduces viability in counter-screen for ATXN expression inhibitors; S2 cells (HEK-293 line with an ATXN2-luciferase reporter) viability, CellTiter-Fluor protease fluorescence, 24 h; Potency, µM (titrated, usually from 56.7 µM), actives largely listed as cytotoxic; actives 0.49% (n = 400,000); further: nearly all actives have a fitted effect of over 40% in size
TDP1 cell CPT = growth inhibition of DT40 Tdp1-/-;hTDP1 cells with camptothecin (screen for TDP1 inhibitors); actives 12% (n = 420,000); chicken DT40 Tdp1-/-;hTDP1 cells + 20 nM CPT, ATP luminescence, 48 h; Potency, µM (top dose mostly 46.2 µM), for inactives: top-dose activity change, negative = growth inhibition, actives largely listed as inhibitors; further: on the % scale 0 is the no-effect control and ±100 the full control effect; nearly all actives have a fitted effect of over 55% in size
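Cell growth measured by CellTiter-Glo luminescence after a minimum 48 h, 37 C compound exposure with 20 nM CPT in Tdp1-knockout DT40 cells stably expressing hTDP1, seeded 400/well; qHTS titration format.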
HepG2 viability = kills HepG2 cells in TGF-b inhibitor counter-screen; Potency, µM (top dose mostly 46.1 µM), for inactives: at the top dose activity change, negative = cytotoxicity, most hits filed as cytotoxic; HepG2 CAGA-GFP viability, ATP luminescence, 18 h; actives 0.76% (n = 410,000); AID 588856
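CellTiter-Glo luminescence gave cytotoxicity after 18 hours at 37 degrees C. The cells were HepG2 CAGA-GFP in 1% FBS DMEM, stimulated with 500 pg/mL TGF-beta after compound addition. %Activity was normalised to no-cell wells (complete cell-killing) and DMSO (no toxicity), and curves were fitted and classified.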
ATXN2 expr inh = ATXN2 expression inhibition; AID 1745845; actives 0.72% (n = 360,000); HEK-293 ATXN2-luciferase reporter, luminescence, 24 h; Potency, µM (titrated, usually from 57 µM), inactives show at the top dose activity change, negative = inhibition, usual class: inhibitors; further: on the % scale 0 is the no-effect control and ±100 the full control effect; nearly all actives have a fitted effect of over 55% in size
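qHTS (up to 57 uM final) was run with 24 h compound exposure of reporter cells at 37 °C. Each well was multiplexed: SteadyGlo luminescence measured ATXN2-luciferase expression after a fluorogenic Gly-Phe-AFC viability readout (25 uM final).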
* marks the source's active call; other numbers are inactive results; i = inactive; ? = inconclusive; nt = not tested or not shown; [ ] = another dose, or the depositor's remark. The call rests on the fitted dose curve; in most records, active means well fitted curve in the direction sought with a large enough effect; inconclusive means small, poorly fitted or top-dose-only effect, or another doubt; inactive means no such curve, though single readings can be large; an effect the other way counts as inactive or inconclusive. Potency means the concentration at half of the fitted maximal effect.

SMILES | TGFb inhibitor | DT40 TDP1 no CPT | S2 tox | TDP1 cell CPT | HepG2 viability | ATXN2 expr inh
CCN(C(=O)COC(=O)c1cncc(Br)c1)C1CCS(=O)(=O)C1 (centres undefined) | 7% | 15% | i | 0% | 3% | 14%[11.3 µM]
CC(C)CNC(=O)C1C(=O)Nc2ccccc2C(=O)N1C(C)(C)C (centres undefined) | nt | -1% | nt | 2% | nt | nt
CN(C)S(=O)(=O)c1ccc(C(=O)Nc2cc(S(=O)(=O)Nc3ccccc3Cl)ccc2N2CCCCC2)cc1 | 6% | 16µM* | i | 8.2µM* | -12% | 12%
COc1ccc(CCN(C)Cc2ccc(OC)c(OCc3ccccc3)c2)cc1OC | 21% | 23µM* | ? | ? | -32% | -15%
COc1ccc(-c2cc(C(F)(F)F)nc(SCC(=O)NCCc3ccccc3)n2)cc1OC | -29% | ? | ? | ? | 2% | -25%
O=C(NC(CO)C(O)c1ccc([N+](=O)[O-])cc1)C(Cl)Cl (centres undefined) | 5% | ? | i | ? | 1% | -15%
CC1(C)CC(=O)C(/C=N/n2cnc3ccccc3c2=O)=C(O)C1 | -7% | -12% | i | -11% | -3% | 31%
CCN(CC)S(=O)(=O)c1cc(NC(=O)Cc2ccsc2)ccc1C | -26% | ? | i | -24% | -11% | -18%
CCN1C(=O)c2ccccc2Sc2ccc(NC(C)=O)cc21 | -15% | -2% | i | 1% | -2% | -7%
COc1ccccc1NC(=O)CSc1nc2sc(C)c(C)c2c(=O)n1C | 16% | 13µM* | i | 21µM* | -13% | -7%
c1ccc2nc(-c3nc4ccccc4o3)ccc2c1 | ? | ? | i | 14µM* | -80% | ?
CCN(CC)c1ccc2c(O)cc(=O)oc2c1 | 2% | 1% | i | 5% | 14% | 2%
CCN(Cc1ccccc1)S(=O)(=O)c1ccc(-c2coc(C)n2)cc1 | -5% | 23µM* | i | 13µM* | -33% | -11%
CCOc1ccc(NC(=O)CCS(=O)(=O)c2ccc(Br)s2)cc1 | -18% | 15µM* | i | 18µM* | -14% | 14%
Fc1ccc(-n2ncc3c(NC4CCCCCC4)ncnc32)cc1 | -15% | 23µM* | i | 23µM* | -49% | 72%
C=C(C)c1cccc(C(C)(C)NC(=O)N2CCC(C)CC2)c1 | -4% | ? | i | 18µM* | -2% | 3%
Cc1ccc(C(=O)NC2CCN(S(=O)(=O)c3ccccc3F)CC2)cc1 | -22% | -20% | i | -31% | -2% | -3%
COc1ccccc1C1(O)C(=O)Nc2ccc(C)cc21 (centres undefined) | 11% | -11% | i | 24% | 3% | -3%
COC(=O)C1CCN(C(=O)COC(=O)c2ccc(OC)c(S(=O)(=O)N3CCCc4ccccc43)c2)CC1 | -10% | 0.41µM* | i | -18% | -11% | nt
Cc1ccccc1NC(=O)c1sc2nc(N3CCOCC3)c3c(c2c1N)CC(C)(C)OC3 | 25% | ? | i | -21% | -28% | 0%
O=C(Cn1nnc2sc(-c3ccccc3)cc2c1=O)Nc1cccc(C(F)(F)F)c1 | 1% | ? | i | ? | -5% | 12%
COCCCNC(=O)CN1C(=O)/C(=C\c2ccc(C)cc2)Sc2ccccc21 | ? | ? | i | ? | -23% | -4%
COc1cccc(CNC(=O)COc2cc3c(c4oc(=O)cc(C)c24)CCC(C)(C)O3)c1 | -22% | 16µM* | ? | 21µM* | -37% | -22%
CCCCCCCC/C=C\CCCCCCCC(=O)NCCc1ccc(O)c(O)c1 | ? | 2.9µM* | 25µM* | 1µM* | -44% | 16µM*
Cc1oc(-c2cccc(Cl)c2)nc1CN1CCC(C(=O)NCCCN2CCCC2=O)CC1 | -1% | -5% | i | 2% | -5% | -4%
